TbPYK inhibitor: qHTS of Trypanosoma Brucei Inhibitors | TbPYK enzyme, Kinase-Glo Plus ATP luminescence, 45 min | Potency, µM (top dose mostly 76.8 µM), actives largely listed as inhibitors | 0.12% of 410,000 active | AID 624173, 2012 | pyruvate kinase (Trypanosoma brucei), Q57TT1; note: nearly all actives have a fitted effect of over 50% in size
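ADP (130 uM final) triggers the TbPYK reaction after compound addition; incubation is 45 min at room temperature. Kinase-Glo Plus is then added and luminescence imaged. Normalized data are fitted to concentration-effect curves.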
Sm TGR inh: qHTS Assay for the Inhibitors of Schistosoma Mansoni Peroxiredoxins; Potency, µM (top dose mostly 114 µM), actives largely listed as inhibitors; 3% of 360,000 active; Schistosoma mansoni thioredoxin glutathione reductase (TGR), Q962Y6; purified TGR, DTNB reduction, TNB absorbance 405 nm; note: nearly all actives have a fitted effect of over 60% in size
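TGR 20 nM + NADPH 100 uM (dispensed conc.), cpd preinc 15 min RT; start with NADPH (500 uM addition) then DTNB (15 mM addition). Kinetic TNB absorbance, 405 nm filter. Four-parameter Hill fit across titration.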
RE007 growth inh: qHTS Assay for Inhibitors of the HIV-1 protein Vpr; S. pombe RE007 Vpr strain, BacTiter-Glo ATP luminescence, 24 h; Potency, µM (titrated, usually from 92.2 µM), usual class: inhibitors; 0.21% of 360,000 active; AID 651644, 2012; active = well fitted falling curve with a large enough effect; inconclusive = small, poorly fitted or top-dose-only effect; inactive = no such curve, though single readings can be large or run the other way; note: nearly all actives have a fitted effect of over 50% in size
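Fission yeast RE007 carrying one integrated HIV-1 vpr copy, seeded at OD 0.01 in PMG+AL medium with 23 nL pinned compound. Grown 24 h at 30 degrees; viability read by BacTiter-Glo luminescence after 5 min.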
SARS PLpro yeast: qHTS of Yeast-based Assay for SARS-CoV PLP | S. cerevisiae expressing SARS-CoV PLpro, growth rescue | Potency, µM (titrated, usually from 32.9 µM), actives largely listed as activators | 0.19% of 330,000 active | AID 485353, 2010; calls by dose curve; note: nearly all actives have a fitted effect of over 55% in size
NS1 function inh: qHTS Assay for Inhibitors of Influenza NS1 Protein Function; Potency, µM (top dose mostly 46.1 µM); 0.4% of 270,000 active; calls by dose curve; note: actives are rising curves; nearly all actives have a fitted effect of over 50% in size
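S. cerevisiae expressing influenza A NS1, grown in glucose, washed, then diluted 1:100 into pH 6.0 -URA galactose medium with 23 nl compound. Growth recovery read as OD600; NS1-free strain serves as control.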
LmPK inhibitor: qHTS Assay for Inhibitors of Leishmania Mexicana Pyruvate Kinase (LmPK). purified LmPK, Kinase-Glo ATP luminescence, 1 h. AID 1721, 2009. 0.37% of 290,000 active. Q27686. Potency, µM (titrated, usually from 57.5 µM), actives largely listed as inhibitors
Target sequence (Q27686 whole entry, looked up): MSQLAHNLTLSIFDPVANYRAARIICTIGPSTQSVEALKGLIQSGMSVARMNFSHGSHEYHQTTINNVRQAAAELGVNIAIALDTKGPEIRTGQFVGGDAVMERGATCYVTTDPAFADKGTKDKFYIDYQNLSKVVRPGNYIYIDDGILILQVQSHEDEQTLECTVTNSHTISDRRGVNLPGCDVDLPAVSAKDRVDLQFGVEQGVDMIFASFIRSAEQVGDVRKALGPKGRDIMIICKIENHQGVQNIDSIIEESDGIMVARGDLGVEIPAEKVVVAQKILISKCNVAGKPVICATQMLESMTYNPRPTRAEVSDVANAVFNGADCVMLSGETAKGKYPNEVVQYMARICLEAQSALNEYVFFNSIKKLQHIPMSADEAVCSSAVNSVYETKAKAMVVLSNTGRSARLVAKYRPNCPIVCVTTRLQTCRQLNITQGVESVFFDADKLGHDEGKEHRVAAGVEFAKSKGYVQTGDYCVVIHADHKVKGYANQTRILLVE
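Screened at intermediate enzyme activity to detect both inhibitors and activators: LmPK at 0.1 nM, with a 0.5 nM enzyme column as activation reference. PEP 0.5 mM, ADP 0.1 mM; ATP detected by luminescence after 1 h.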
A number is an active result; - = inactive; ? = inconclusive; . = not tested or not shown; [ ] = another dose, or the depositor's remark. Compounds with a hit are over-represented: about 3.3% of the library has one in this group of screens. Unless noted, calls come from the whole dose curve; as a rule, active = well fitted curve in the direction sought with a large enough effect; inconclusive = small, poorly fitted or top-dose-only effect, or another doubt; inactive = no such curve, though single readings can be large; an effect the other way counts as inactive or inconclusive.

SMILES	TbPYK inhibitor	Sm TGR inh	RE007 growth inh	SARS PLpro yeast	NS1 function inh	LmPK inhibitor
COC(=O)Oc1nsnc1N1CCOCC1	-	-	-	-	-	-
COc1ccc(-c2onc(C)c2C)cc1S(=O)(=O)Nc1cc(Cl)ccc1C	-	-	.	.	.	.
Cc1c(Cl)cnc(NC(=O)COC(=O)c2ccc3ncsc3c2)c1Cl	-	-	-	-	-	-
Cc1cccc(N2C(=O)CC(Sc3nnc(C)s3)C2=O)c1 (stereo unspecified)	-	3.5µM	35µM	-	-	-
c1coc(-c2nc(-c3ccco3)c(-c3ccco3)nc2-c2ccco2)c1	-	0.708µM	-	-	-	-
CCCC1c2ccc(C)n2CCN1C(=O)Nc1ccc(F)cc1 (stereo unspecified)	-	20µM	-	-	-	-
CN1CC[C@]23c4c5ccc(O)c4OC2C(O)CCC3[C@H]1C5 (stereo partly specified)	-	.	.	.	.	.
O=C(Oc1csc(=S)n1C(=O)c1ccccc1)c1ccccc1	?	-	-	-	-	-
COc1cc(OC)c(C#N)c(S(=O)(=O)Cc2ccccc2)c1	-	-	-	-	-	-
C=CCOc1ccc(C2NC(=S)NC(c3ccccc3)=C2C(C)=O)cc1OC (stereo unspecified)	-	-	-	-	-	-
Cc1cc(Cl)ccc1NS(=O)(=O)c1ccc2c(c1)CC(C)N2C(=O)C1CCC1 (stereo unspecified)	-	-	.	.	.	.
CC(=O)C1=C(C)NC(SCC(=O)c2ccccc2)=C(C#N)C1CC(C)C (stereo unspecified)	32µM	-	-	-	?	-
Cn1c(/N=C/c2cccs2)nc2ccccc21	-	-	-	-	-	14.1µM
Cc1ccc(/C=C/C(=O)N2CCN(S(=O)(=O)c3c(C)c(C)cc(C)c3C)CC2)o1	?	10µM	-	-	-	-
Cc1ccc(NC(=O)NCCOCCn2c(=O)oc3ccccc32)c(C)c1	-	-	.	.	.	.
Cc1ccc(/C=C/C(=O)Nc2nccs2)o1	?	28µM	-	-	-	-
Cc1cc(N)n2nc(-c3ccccc3)cc2n1	-	-	?	-	-	16µM
CCCCNc1cc(NC(C)=O)cc2cc(OC)c(OC)cc12	-	?	-	-	-	-
O=C(CSc1ccccn1)Nc1nonc1[N+](=O)[O-]	-	7.1µM	?	-	-	-
COc1ccccc1NC(=O)c1c(NCc2ccc(OC)c(OC)c2OC)sc2c1CCC2	-	-	.	.	.	.
COc1ccc(CNC(=O)C2CCN(S(=O)(=O)c3cccc(C(F)(F)F)c3)CC2)cc1	-	-	-	-	.	.
CN(C)c1cc(Cl)c2nonc2c1N	-	50.1µM	-	-	-	-
Cc1ccc(C)c(S(=O)(=O)n2nc(C)c(S(=O)(=O)N3CCCCCC3)c2C)c1	-	-	.	.	.	.
O=C1N(Cc2cccc(Cl)c2)C[C@@H]2C[C@@H](c3ccco3)N3CCC[C@@]123	-	40µM	-	-	-	-
CC(C)Cn1nc(C(=O)NCc2ccccc2CN2CCCC2)c2ccccc2c1=O	-	28µM	-	-	.	.
SMILES	TbPYK inhibitor	Sm TGR inh	RE007 growth inh	SARS PLpro yeast	NS1 function inh	LmPK inhibitor
O=C(/C=C/c1ccco1)Nc1nc(-c2ccccn2)cs1	-	13µM	-	?	.	-
FC(F)(F)c1cc(-c2ccco2)nc(NCc2ccco2)n1	-	?	-	-	-	-
Cc1[nH]c2ccccc2c1C(=O)CN1CCN(C2CCCCC2)CC1	.	39.8µM	.	-	-	-
CN1CCc2nc(SCC(=O)Nc3ccc(F)cc3)c(C#N)cc2C1	.	28µM	.	-	?	-
COc1ccc(-c2nc3c(c4c2C[C@H](c2ccccc2)OC4)CN(S(=O)(=O)c2ccc(NC(C)=O)cc2)CC3)c(C)c1	.	.	.	.	.	-[11.5 µM]
O=S(=O)(c1ccc(Cl)cc1)c1nc(-c2ccccc2Br)oc1N1CCOCC1	-	-	.	.	.	.
COc1cc(Cl)c(C)cc1NC(=O)CC(c1ccc(F)cc1)N1Cc2ccccc2C1=O (stereo unspecified)	-	-	.	.	.	.
Cc1ccc(/C=C/C(=O)OCC(=O)NC(C)C)o1	-	50µM	-	-	.	-
CC(=O)N1C(=O)/C(=C2\SC(=S)N(NS(=O)(=O)c3ccc(C)cc3)C2=O)c2ccccc21	-	2.5µM	-	-	-	-
Cc1ccc(/C=C/C(=O)N2CCN(Cc3ccccc3)CC2)o1	-	14µM	-	-	-	-
CCNC(=S)N/N=C/c1cccc(/C=N/NC(=S)NCC)c1	-	-	-	-	-	-
CCO[C@@H](Cc1ccc(OCCc2ccc(OS(C)(=O)=O)cc2)cc1)C(=O)O	-	.	.	.	.	.
Cc1ccc(-c2nn(-c3cccc([N+](=O)[O-])c3)c3c2cnc2ccc(F)cc23)cc1	-	-	.	.	.	.
N#CC(C#N)=Cc1cc2ccccc2nc1N1CCOCC1	-	7.1µM	-	-	-	-
S=C(NCc1ccco1)Nc1ccccn1	-	14.1µM	-	-	-	-
Cn1c(=O)n(CCc2ccccc2)c(=O)c2c1nc1n2CCN1c1ccc(Cl)cc1	-	-	.	.	.	.
CCc1c(C)c(C#N)c2[nH]c3ccccc3n2c1=S	14µM	0.56µM	-	-	-	?
COC(=O)c1ccsc1NC(=O)CCS(=O)(=O)c1ccccc1	-	10µM	-	-	-	-
C[n+]1ccccc1/C=C/c1ccccc1Cl	-	22µM	-	-	-	-
